Laboratory results published in PubChem BioAssay AID720706 (Broad Institute, 2013).
Where “and” joins values, the source holds several entries; their conditions need not be identical. Identical values can stand only once. Screen size: about 350,000 compounds; about 5,500 (1.6%) were called active.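 Rule for the calls: active = significant combined selectivity score with lowered wild-type GFP, culture density cut under 30%, mutant RFP and density less affected; inactive = any of these conditions unmet.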 The entries come from a sample that favours actives as a whole.

Experiment: GFP drop in mixed WT/humanized-ribosome E. coli culture – GFP/RFP fluorescence, OD600, single point, bacterial rRNA inhibitor project, primary screen (AID 720706)
Details: E. coli WT GFP vs humanized-ribosome RFP mutants, 24 h; GFP signal change (wild-type ribosome): stronger effect = lower value, DMSO median 0, no signal -100; OD600 change: measured here: OD600 growth, DMSO median 0, no signal -100; RFP signal change: measured here: RFP humanized mutant strains, DMSO median 0, no signal -100, concentration not given here

Row | SMILES | GFP signal change (wild-type ribosome) | OD600 change | RFP signal change
1 | CCCC#Cc1ccc([C@@H]2[C@@H](CO)N3C(=O)CN(C(=O)Nc4ccc(F)cc4)C[C@@H]23)cc1 | -0.84% (inactive) | -38.9% | 19.5%
2 | CNC[C@H]1Oc2ccccc2CC(=O)N(C)C[C@H]1C | 1.46% (inactive) | 4.75% | -1.05%
3 | CCCS(=O)(=O)N1CCC(CCOc2ccccc2)(C(=O)OCC)CC1 | -17.9% (inactive) | -32.1% | -4.54%
4 | CC(C)NC(=O)Nc1ccc2c(c1)C(=O)N([C@@H](C)CO)C[C@@H](C)[C@H](CN(C)Cc1ccc(Cl)c(Cl)c1)O2 | -11.4% (inactive) | -58.1% | 26%
5 | CC(=O)N(C)C[C@@H]1Oc2cc(-c3cccnc3)ccc2S(=O)(=O)N([C@@H](C)CO)C[C@H]1C | 0.257% (inactive) | -3.4% | -4.17%
6 | COc1ccc(OC)c(/C=C/C(=O)c2ccc3c(c2)OCO3)c1 | 0.015% (inactive) | -9.29% | -8.02%
7 | COc1cccc(NC(=O)N2[C@@H]3CNC[C@H]2C3c2ccc(-c3ccncc3)cc2)c1 (stereo not given in full) | 5.32% (inactive) and -0.155% (inactive) | 9.53% and -0.49% | 1.61% and -4.31%
8 | COc1cc(Cl)c(S(=O)(=O)N2CCN(Cc3ccc4c(c3)OCO4)CC2)cc1Cl | -5.43% (inactive) | -7.87% | -2.97%
9 | FC(F)(F)Oc1ccc(NC(=S)NCc2ccccc2)cc1 | -56.8% (inactive) | -77.1% | -19.9%
10 | O=S(=O)(NCCc1csc(-c2ccccc2)n1)c1cccnc1 | -11.8% (inactive) | -3.96% | 1.22%
11 | Cc1ccc(NC(=O)Nc2cc(-c3ccccc3)nn2C)cc1Cl | -40.1% (active) | 5.55% | -13.4%
12 | CN(C)Cc1cn(CC[C@H]2CC[C@H](NS(=O)(=O)c3ccccc3)[C@@H](CO)O2)nn1 | -1.38% (inactive) | 8.8% | -1.73%
13 | CCCNC(=O)N(C)C[C@@H]1Oc2ncc(-c3ccccc3F)cc2C(=O)N([C@@H](C)CO)C[C@H]1C | 0.96% (inactive) | 11.5% | -3.35%
14 | COc1cc(Cl)ccc1OCc1cc(C(=O)N(C)CCc2c(C)n[nH]c2C)no1 | -23.6% (active) | -18.4% | 4.51%
15 | CCOc1ccc(N2C(=O)Nc3ccccc3C2(O)C(=O)NCc2ccco2)cc1 (stereo not given) | 2.27% (inactive) | 2.6% | 0.0175%
16 | CCCNC(=O)N1[C@H](CO)[C@H]2c3ccccc3N(C(=O)Nc3cccc(Cl)c3)C[C@H]21 | -57.4% (inactive) | -71.6% | -12.8%
17 | C[C@@H](C(=O)N(C)C[C@H]1OCc2ccccc2-c2c(n(C)c3ccccc23)C(=O)N([C@@H](C)CO)C[C@@H]1C)c1ccccc1 | -2.7% (inactive) | -4.37% | 3.17%
18 | COc1cccc(C(=O)NCCSc2ccc(Br)cc2)c1 | -49.8% (inactive) | -75.8% | -16.7%
19 | CC(C)c1ccc(NS(=O)(=O)c2cn(C)c(=O)n(C)c2=O)cc1 | 4.95% (inactive) | 14.4% | -3.23%
20 | COc1ccc(S(=O)(=O)Nc2ccc3c(c2)CC(=O)N([C@H](C)CO)C[C@H](C)[C@@H](CN(C)C)O3)cc1 | 2.15% (inactive) | 13.2% | -1.01%

Row | SMILES | GFP signal change (wild-type ribosome) | OD600 change | RFP signal change
21 | CCn1c2ccccc2c2cc(NC(=O)COC(=O)c3cc(S(=O)(=O)N4CCCCC4)ccc3Cl)ccc21 | 10.5% (inactive) | 8.82% | 4.22%
22 | C[C@@H]1CCCCO[C@@H](CN(C)Cc2ccc(C(=O)Nc3ccccc3N)cc2)[C@H](C)CN([C@H](C)CO)C(=O)c2cc(N(C)C)ccc2O1 | 0.759% (inactive) | 1.41% | -1.39%
23 | Cc1cc(C)cc(OCC(=O)Nc2ccc(N3CCOCC3)cc2N2CCOCC2)c1 | -2.33% (inactive) | 6.13% | 0.039%
24 | O=C(/C=C/c1cn(-c2ccccc2)nc1-c1ccc2c(c1)OCCO2)NCCCN1CCOCC1 | -59.2% (inactive) | -80.4% | -18.1%
25 | COc1cccc(OC)c1C(=O)N1CCN(Cc2ccccc2F)CC1 | 11.6% (inactive) | 16.8% | 0.962%
26 | COc1ccc(O)c(C(=O)c2cnc3c(c2)c(-c2ccc(F)cc2)c(C#N)c(=O)n3C)c1 | -17% (active) | 6.31% | 1.18%
27 | Cc1ccc(-n2c(C)cc(C(=O)CN3C(=O)C(=O)N(C4CCCC4)C3=O)c2C)cc1 | -12.3% (inactive) | -20.5% | 24%
28 | CC(C)(C)C(=O)/C(C#N)=C/c1ccc(O)cc1 | 19.8% (inactive) | 5.69% | -9.62%
29 | O=C1NCCOCc2cn(nn2)CC[C@@H]1Cc1ccccc1 | 4.08% (inactive) | 6.55% | -0.105%
30 | CSc1nc(-c2ccco2)nn1C(=O)c1ccccc1Cl | -25.9% (active) | -15.3% | 0.841%
31 | CNC[C@H]1OCCCC[C@H](C)Oc2ccc(NS(=O)(=O)c3ccc(Cl)cc3)cc2C(=O)N([C@@H](C)CO)C[C@@H]1C | 3.9% (inactive) | 3.87% | 0.215%
32 | O=C(C[C@@H]1C[C@H]2c3cc(NS(=O)(=O)c4ccc(F)cc4)ccc3O[C@H]2[C@H](CO)O1)NC1CCCC1 | -1.46% (inactive) | -4.87% | -0.359%
33 | CC(C)(C)C(=O)OCc1nc(-c2ccc(O)c(O)c2)cs1 | -25.8% (active) | -12.7% | -1.12%
34 | O=C1COc2ccc(C(=O)COC(=O)C3CC(O)CN3S(=O)(=O)c3ccc(Cl)cc3)cc2N1 (stereo not given) | -11.8% (inactive) | -8.3% | 1.61%
35 | CS(=O)(=O)N1CCc2cc(C(=O)Nc3ccccc3)ccc21 | 5.39% (inactive) | 2.75% | 3.33%
36 | Cc1cc(C(=O)Nc2ccc3c(c2)C(=O)N(C)[C@@H]2CC[C@H](CC(=O)NC4CCCC4)O[C@@H]2CO3)no1 | 1.76% (inactive) | 5.25% | 2.11%
37 | Cc1c(/C=N\NC(=O)c2cc3ccccc3o2)c2ccccc2n1C | -23.4% (active) | -4.47% | 6.38%
38 | Cc1ccc(F)c(NC(=O)CCOc2ccccc2C)c1 | -19.4% (active) | -1.12% | 1.17%
39 | CCc1noc(C)c1C(=O)Nc1nc(-c2ccccc2)cs1 | -30.7% (active) | -24.6% | -5.38%
40 | COC(=O)C[C@@H]1CC[C@H]2[C@@H](COC[C@H](O)CN2C(=O)Nc2ccccc2OC)O1 | -0.973% (inactive) | 5.6% | 2.71%
